Laboratory results: PubChem BioAssay AID493192 (National Center for Advancing Translational Sciences (NCATS), 2011)
Results filed as inconclusive are left out. Where a call stands in place of a potency, no number is given. The source made the active and inactive calls. Calls follow the shape of the dose curve; as a rule, active = well fitted activation curve with a large enough effect; inconclusive = small, poorly fitted or top-dose-only effect; inactive = no such curve, though single readings can be large or run the other way.

Test: qHTS Assay for Identifying a Potential Treatment of Ataxia-Telangiectasia: Hit Validation;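 also: phospho-KAP1 level by AlphaLISA as a proxy for ATM-like kinase activity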
Details: Ataxia-telangiectasia cell-based hit validation qHTS, in ATM-null A-T patient fibroblasts; series mostly up to 76.9 µM
Procedure, shortened: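 KAP-1 phosphorylation was read by AlphaLISA as a measure of ATM-like activity in ATM-null F2112 fibroblasts. Compounds spanned up to 76.7 uM final, with 60 min exposure at 37C and a 6 hr detection incubation at 25C.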
Potency is read from the fitted curve at half-maximal effect.

Row | Compound | Potency
1 | COc1ccc(N(C)S(=O)(=O)c2cccc(C(=O)OCC(=O)NCc3ccccc3OC)c2)cc1 | inactive
2 | COc1ccc(CCn2c(S)nc3ccccc3c2=O)cc1 | 26 µM (active)
3 | CCC(Oc1ccccc1)C(=O)N(C)CC(=O)N(CC(C)C)c1c(N)n(CC(C)C)c(=O)[nH]c1=O (stereo not drawn) | inactive
4 | O=C(COc1ccccc1Cl)NCCCNC(=O)c1cnccn1 | inactive
5 | COc1ccc(-c2nn(C)c(=O)[nH]2)cc1 | inactive
6 | O=C(CNCc1cccs1)Nc1cc(S(=O)(=O)N2CCCC2)ccc1Cl | inactive
7 | CNC(=S)N(CCc1c(C)[nH]c2ccc(Cl)cc12)Cc1cccnc1 | inactive
8 | O=C(Nc1ccc(N2CCCC2)cc1)c1ccc(Cl)cc1Cl | inactive
9 | C=Cc1c(C)c2cc3[nH]c(cc4nc(cc5nc(cc1[nH]2)C(C)=C5CCC(=O)O)C(CCC(=O)O)=C4C)c(C)c3C=C | inactive
10 | N#Cc1c2c(c(-n3cnc4ccccc43)n3c1nc1ccccc13)CCC2 | inactive
11 | O=[N+]([O-])c1ccc(F)cc1F | 29.2 µM (active)
12 | CN(C)S(=O)(=O)c1ccc(NC(=O)c2ccc([N+](=O)[O-])cc2)cc1 | inactive
13 | N#CCN1C(=O)C(=O)N(Cc2cccc(Cl)c2)C1=O | inactive
14 | O=C(O)CCC(=O)NN1C(=O)c2ccccc2NC1c1ccco1 (stereo not drawn) | inactive
15 | CC1CC(C)CN(C(=O)COC(=O)c2c[nH]c3ccccc23)C1 (stereo not drawn) | inactive
16 | CCOC(=O)c1ccccc1NC(=O)c1ccc2nc[nH]c2c1 | inactive
17 | Cc1ccc(OC(=O)c2cc(C)nn2C(C)(C)C)cc1 | inactive
18 | CC(NC(=O)COC(=O)/C=C/c1ccc(Cl)cc1)c1ccccc1 (stereo not drawn) | inactive
